Laboratory results as given in PubChem BioAssay AID624246 (National Center for Advancing Translational Sciences (NCATS), 2012).
In all, about 370,000 compounds went through this assay and about 100 (0.027%) were called active. The sample holds actives, similar compounds and a random draw of the others, so the mix is not that of the screen. Calls come from the whole dose curve; as a rule, active = well fitted inhibition curve with a large enough effect in the polarisation, with a control signal flat; inconclusive = small, poorly fitted or top-dose-only effect, or effect the other way, or a change in a side signal; inactive = no such curve, though single readings can be large or run the other way; the % refers to the polarisation.

target: Transcriptional regulator ERG (Homo sapiens) (UniProt P11308); assay: qHTS for Small Molecule Inhibitors of the ERG Ets/DNA interaction; conditions: fluorescence polarization, His-ERG Ets domain / labelled DNA; series mostly up to 76.9 µM; FP activity, negative = inhibition: at the top concentration; for FP activity, negative = inhibition: % of control where 0% means no effect
Sequence (P11308 whole entry, looked up, the tested form may be a part): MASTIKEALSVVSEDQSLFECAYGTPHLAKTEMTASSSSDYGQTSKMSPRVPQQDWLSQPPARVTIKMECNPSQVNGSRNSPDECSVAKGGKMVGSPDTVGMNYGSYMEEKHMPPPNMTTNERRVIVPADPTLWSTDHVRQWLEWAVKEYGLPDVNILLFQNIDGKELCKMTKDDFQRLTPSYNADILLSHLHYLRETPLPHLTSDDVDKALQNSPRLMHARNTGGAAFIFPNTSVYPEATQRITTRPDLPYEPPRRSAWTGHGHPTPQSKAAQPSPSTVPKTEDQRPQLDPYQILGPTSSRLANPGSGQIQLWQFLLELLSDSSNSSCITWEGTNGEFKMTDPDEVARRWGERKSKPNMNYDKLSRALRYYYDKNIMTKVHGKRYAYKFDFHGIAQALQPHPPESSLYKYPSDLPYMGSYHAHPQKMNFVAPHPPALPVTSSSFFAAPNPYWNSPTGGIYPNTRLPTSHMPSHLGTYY
From the text: The Ets family of proteins is a family of ~30 conserved transcription factors defined by the presence of an ~85 amino acid domain referred to as the Ets domain, which mediates sequence-specific DNA binding to a core DNA element GGAA/T.The Ets family member ERG has been linked to several neoplasms. […] More extensive studies of the effects of over-expression of ERG in prostate cells have recently been carried out and have shown that over-expression of ERG results in increased invasion. […] We will carry out a high throughout screen to identify inhibitors of the interaction between ERG and DNA using a fluorescence polarization (FP) assay with a His-tagged ERG Ets domain and fluorescently-labeled DNA probes to develop small molecule inhibitors of this interaction as probes to test this hypothesis and lay the groundwork for the development of targeted therapies against ERG. NIH Molecular Libraries Probe Production Network [MLPCN] NIH Chemical Genomics Center [NCGC] Grant: NS066464 PI Name: John Bushweller, University of Virgina
1.5 ul of protein solution (1 uM ERG domain in 300mM KCl, 50mM Tris-HCl, 1mM EDTA, 1mM DTT, pH 7.5); 20 nl Control plate and compound library plate; 1.5 ul mixture of 5 nM Fluorescein-DNA and 100nM Texas-615-DNA solution in same buffer as above solution; measure fluorescence polarization sequentially for fluorescein (Excitation = 480 nm, Emission = 535s, 535p nm) and Texas red (Excitation = 555 nm, Emission = 632s, 632p nm).
Potency is the fitted concentration of half-maximal effect.

| Structure (SMILES) | FP activity, negative = inhibition | Potency |
| --- | --- | --- |
| CCOc1ccccc1C(=O)NCc1ccc2c(c1)CCN2C(=O)c1ccc(F)cc1 | -0.811% (inactive) | – |
| CCN(CCCNC(=O)Cn1ncc2c3ccccc3n(C)c2c1=O)Cc1ccccc1 | -2.87% (inactive) | – |
| CCC1(C)CC(=O)c2c(ccc3oc(C(=O)Nc4ccc(C(C)=O)cc4)c(C)c23)O1 (stereo unspecified) | -5.73% (inactive) | – |
| O=C(Cn1c(=O)n(-c2ccc(F)cc2)c(=O)c2sccc21)Nc1cccc(C(F)(F)F)c1 | -2.35% (inactive) | – |
| Cc1sc(C2C(C#N)=C(N)N(c3cccc(Cl)c3)C3=C2C(=O)CCC3)cc1CN1CCOCC1 (stereo unspecified) | -0.155% (inactive) | – |
| CCCn1c(NCc2ccccc2F)nc2ccccc21 | -2.58% (inactive) | – |
| CC(=O)Nc1cccc(NC(=O)CSc2nccn2Cc2ccc3c(c2)OCO3)c1 | 3.24% (inactive) | – |
| O=C1CN(C(=O)Nc2ccccc2C(F)(F)F)C(c2ccccc2)c2c(sc3c2CCCC3)N1 (stereo unspecified) | 6.74% (inactive) | – |
| CCS(=O)(=O)N1CCC(n2c(C)nc3cccnc32)CC1 | -0.342% (inactive) | – |
| CCc1ccc(NC(=O)c2nn(-c3ccc(C)cc3)c(=O)n(C)c2=O)cc1 | -0.735% (inactive) | – |
| CC(=O)c1nn(-c2ccc(OC(F)(F)F)cc2)nc1Nc1ccccc1 | -1.16% (inactive) | – |
| COc1ccccc1NC(=O)C1=C(C)Nc2nc(SCC(=O)c3ccc(C)cc3)nn2C1c1ccccc1C (stereo unspecified) | -8.08% (inactive) | – |
| CCc1ccc(S(=O)(=O)c2nnn3c2nc(N2CCN(CC)CC2)c2sccc23)cc1 | 6.31% (inactive) | – |
| Cc1ccc(Cl)cc1NC(=O)CCC(=O)N1CC(C)Sc2ccccc21 (stereo unspecified) | 3.77% (inactive) | – |
| CCOc1ccc(-c2cc3nc(C4CCN(C(=O)OC(C)(C)C)CC4)c(C(=O)Nc4ccc(C(=O)OC)cc4)cn3n2)cc1 | 5.08% (inactive) | – |
| Cc1nnc(N2CCC(C(=O)Nc3ccc(F)cc3)CC2)c2nn(-c3ccc(Cl)cc3)c(C)c12 | 4.61% (inactive) | – |
| CC(C)CCNC(=O)CSc1nc2ccccc2nc1Cc1ccc(Cl)cc1 | -16.9% (inactive) | – |
| O=C(NC1CC(=O)N(c2ccc(F)cc2)C1)c1cccs1 (stereo unspecified) | -14.7% (inactive) | – |
| CCN(CC)CCCC(C)n1c2nc(=O)[nH]c(=O)c-2nc2cc(Cl)ccc21 (stereo unspecified) | – | 35.5 µM (active) |

| Structure (SMILES) | FP activity, negative = inhibition | Potency |
| --- | --- | --- |
| CCc1nn(CC(=O)Nc2cccc(C)c2C)c(=O)c2cc3sccc3n12 | 13.6% (inactive) | – |
| Cc1cc(C(=O)COC(=O)CNC(=O)c2ccc(F)cc2)c(C)n1Cc1ccco1 | -5.22% (inactive) | – |
| COc1ccc(OC)c(CNC(=O)CN2C(=O)CCn3nc(-c4cn(C)c5ccccc45)cc32)c1 | -3.27% (inactive) | – |
| COC(=O)c1sccc1S(=O)(=O)N(CC(=O)Nc1ccc(C)c(F)c1)c1ccc(C)c(C)c1 | 2.23% (inactive) | – |
| COc1ccc(CCNC(=O)c2ccc(CSCc3ccc(C)cc3)o2)cc1OC | -0.298% (inactive) | – |
| COC(=O)c1cc(S(=O)(=O)N2CCN(c3cc(Cl)ccc3C)CC2)c[nH]1 | -1.55% (inactive) | – |
| Cc1ccc(-n2ncc3c(NCCCn4ccnc4)ncnc32)cc1Cl | -1.49% (inactive) | – |
| Cc1nnc(SCc2cc(=O)c3cc(F)ccc3[nH]2)n1C | -0.734% (inactive) | – |
| O=C(CCc1ccccc1)NCc1ccc2c(c1)CCN2C(=O)c1ccccc1 | -1.84% (inactive) | – |
| Cc1cc(C)c(NC(=O)CN2C(=O)c3cccnc3Oc3ccc(Cl)cc32)c(C)c1 | 2.19% (inactive) | – |
| O=C(Nc1ccccc1F)C(c1ccccc1)N1Cc2ccccc2C1=O (stereo unspecified) | -0.37% (inactive) | – |
| Cc1ccccc1C(=O)NCc1nc(-c2ccc(Cl)cc2)no1 | -2.03% (inactive) | – |
| COc1cccc(-c2nnc(SCC(=O)N3CCC(C)CC3)o2)c1 | 1.34% (inactive) | – |
| Cc1ccc(S(=O)(=O)NCc2nc3nc(C)cc(C)n3n2)cc1 | -0.121% (inactive) | – |
| CCOc1cc(C2c3c(-c4ccc(Br)cc4)n[nH]c3C(=O)N2c2ccc(Cl)cc2)ccc1O (stereo unspecified) | 12% (inactive) | – |
| COC(=O)c1ccc(NC(=O)c2cnn(-c3ccc(Cl)cc3)c2C2CCN(C(=O)OC(C)(C)C)CC2)cc1 | 2.85% (inactive) | – |
| COc1ccc(-c2nc(CS(=O)CC(=O)NCc3cccnc3)c(C)o2)cc1OC (stereo unspecified) | 2.92% (inactive) | – |
| COc1cc(C(=O)Nc2ccc(OCc3cc(=O)n4ccc(C)cc4n3)cc2)cc(OC)c1OC | 3.21% (inactive) | – |
| COc1ccccc1CNC(=O)CCCn1c(=O)c2ccccc2n(CC(=O)Nc2ccc(C)cc2Cl)c1=O | 9.36% (inactive) | – |

| Structure (SMILES) | FP activity, negative = inhibition | Potency |
| --- | --- | --- |
| Cc1ccccc1CNC(=O)C1CCCN(S(=O)(=O)N(C)c2ccc(F)cc2)C1 (stereo unspecified) | -3.29% (inactive) | – |
| O=C(NCCc1ccc(Cl)cc1)c1ccc2nc(CCc3ccccc3)oc2c1 | -3.36% (inactive) | – |
| CCOc1ccc(CNC(=O)c2cccc(Nc3nc4ccccc4n4nnnc34)c2)cc1OC | -1.27% (inactive) | – |
| COc1ccc(-c2cn3nc(N4CCC(C(=O)Nc5cccc(C)c5C)CC4)sc3n2)cc1 | -1.85% (inactive) | – |
| CCc1nnc2c3ccccc3nc(N3CCN(c4ccc(C)cc4C)CC3)n12 | -1.84% (inactive) | – |
| COc1ccc(-c2cccc(NS(=O)(=O)c3cc(C)c(OC)c(C)c3C)c2)nn1 | -0.101% (inactive) | – |
| Cc1cc(C)cc(OCC(=O)Nc2ccc(N3CCOCC3)cc2N2CCOCC2)c1 | – | 28.2 µM (active) |
| COc1ccccc1-c1cc2nc(C)c(CCC(=O)O)c(C)n2n1 | -0.16% (inactive) | – |
| COc1cc(NC(=O)Cn2nc(-c3ccc(C)c(C)c3)ccc2=O)cc(OC)c1 | 4.13% (inactive) | – |
| CCOc1ccc(C2C(=O)N(C3CCCCC3)CC(=O)N2CCC2=CCCCC2)cc1OC (stereo unspecified) | -1.03% (inactive) | – |
| COc1ccc(OC)c(CNC(=O)Cn2nc(C)c3c(C)n(-c4ccccc4)nc3c2=O)c1 | 3.15% (inactive) | – |
| CCOC(=O)c1sc(NC(=O)/C=C/c2ccc(C(C)C)cc2)c(C(=O)OCC)c1C | -7.51% (inactive) | – |
| COc1cccc2cc(/C(C)=N/NC(=O)c3ccco3)oc12 | -10.8% (inactive) | – |
| COc1ccc(NC(=O)CSC2=Nc3ccccc3C3=NC(CC(=O)NCc4ccccc4OC)C(=O)N23)cc1Cl (stereo unspecified) | -0.573% (inactive) | – |
| CC1=C(C(=O)OCC(C)C)C(c2ccc(OCc3ccccc3)cc2)N2C(=O)CCSC2=N1 (stereo unspecified) | -0.84% (inactive) | – |
| Cc1cc(C(=O)Nc2cccc(C(F)(F)F)c2)c2c(C)nn(-c3cccc(F)c3)c2n1 | 16.8% (inactive) | – |
| Cc1ccc(C)c(CNC(=O)c2cc3ccccn3n2)c1 | -10.3% (inactive) | – |
| Cc1ccc(C)c(N2CCN(CCCNC(=O)Nc3ccc(Cl)cc3)CC2)c1 | 1.63% (inactive) | – |
